Assay outcomes as filed in PubChem BioAssay.
D3 ag = agonists of human D3 dopamine receptor; D3R DiscoveRx beta-arrestin cells, luminescence, 90 min; max activation, %; actives 0.58% (n = 410,000); AID 652048; in the data active = max activation above about 30%; also: 0% is about no effect
Target sequence (P35462 whole entry, looked up): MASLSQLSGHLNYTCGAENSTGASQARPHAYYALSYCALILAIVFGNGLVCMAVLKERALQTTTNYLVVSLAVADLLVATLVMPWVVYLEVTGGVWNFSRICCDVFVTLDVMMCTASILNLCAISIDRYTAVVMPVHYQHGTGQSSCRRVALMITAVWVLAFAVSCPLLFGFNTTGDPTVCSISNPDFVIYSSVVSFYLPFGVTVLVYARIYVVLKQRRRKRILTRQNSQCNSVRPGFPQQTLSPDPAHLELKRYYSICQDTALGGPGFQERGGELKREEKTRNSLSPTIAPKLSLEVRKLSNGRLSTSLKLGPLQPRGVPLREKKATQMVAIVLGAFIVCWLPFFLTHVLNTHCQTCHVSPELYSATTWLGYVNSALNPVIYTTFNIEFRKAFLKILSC
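Agonist-mode cell screen: cells plated at 1500/well and incubated overnight at 37 °C, then exposed to library compounds for 90 min at 37 °C. Detection reagent was added for 30–60 min at room temperature, and luminescence was read.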
D1 agonist = agonists of human D1 dopamine receptor | P21728 | HEK293 T-REx D1 cells, calcium flux, agonist mode | activation, % at 2 µM | actives 1% (n = 360,000); in the data active = activation above about 30%; also: 0% is about no effect
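Tetracycline-induced HEK293 TREx D1 cells, force-coupled to calcium signalling, were dye-loaded with a no-wash calcium kit. Compound was pin-added after a 10 s baseline. Fluorescence was read kinetically at 1 cycle/s for 180 s, with calcium rises flagged as agonism.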
D1 PAM = potentiators of human D1 dopamine receptor; actives 0.036% (n = 360,000); potentiation, % at 10 µM; P21728; HEK293 TREx D1 cells, calcium flux, dopamine EC20 potentiation; in the data active = potentiation above about 30%; also: 0% is about no effect
D1 antagonist = human D1 dopamine receptor antagonism; HEK293 TREx D1 cells, calcium flux, dopamine EC80; hits give low values; activity change, negative = inhibition, % at 10 µM; P21728; actives 3.2% (n = 360,000); in the data active = activity change below about -30%; also: % is scaled to controls: 0 for no effect and ±100 for the full control effect
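Kinetic fluorescence of a calcium dye serves as the read-out. D1-expressing Hek293 Trex cells, induced overnight at 30 C, are exposed to compound for 180 s before an EC80 dopamine addition, then read 180 s further.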
D3 antag = blocks the human D3 dopamine receptor | actives 2.5% (n = 360,000) | AID 652054 | D3R cells, DiscoveRx beta-arrestin luminescence, antagonist mode; hits give low values | max response, negative = inhibition, % | P35462; in the data active = max response below about -50%; also: % is scaled to controls: 0 for no effect and ±100 for the full control effect
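Cells expressing the human receptor were seeded at 1500 cells/well, incubated overnight at 37 degrees C in 5% CO2, then exposed to library compounds with dopamine controls for 90 minutes at 37 degrees C before luminescent detection.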
The depositor's hits bear a star; ? = inconclusive; · = no result given. In the library only some 6% were active in any assay of this set; here they are far more common.

SMILES	D3 ag	D1 agonist	D1 PAM	D1 antagonist	D3 antag
Cc1ccc(C)c(NC(=O)Cn2c(=O)n(CC3CCCO3)c(=O)c3ccccc32)c1 (configuration not stated)	8	1	3	-2	·
CC(=O)Oc1ccc(C(=O)Nc2ccccc2C(=O)N2CCCCC2)cc1	-11	0	0	-5	-57*
CN(C)CCCOC(=O)c1ccc(Cl)cc1Cl	-38	3	-6	-1	?
CN(CC(=O)Nc1cccc(F)c1)C(=O)c1ccc(C(=O)c2ccccc2)cc1	13	18	-6	-60*	0
COC(=O)[C@@H]1[C@H]2C[C@H]3c4[nH]c5ccccc5c4CCN3C[C@@H]2CC[C@@H]1O	-80	0	-8	-5	-78*
COc1ccc(C)cc1NC(=O)CCS(=O)(=O)c1cc2c3c(c1)CCN3C(=O)CC2	6	1	3	-13	·
O=C(COC(=O)CCC(=O)c1ccc(F)cc1)Nc1ccccc1	17	0	-1	7	-7
Cc1ccc(OCc2nnc(SCC(=O)c3cccs3)n2-c2ccccc2)cc1C	0	15	-3	28	-53*
Cc1c(C2(O)CCCCC2)[nH]c2ccc(C(F)(F)F)cc12	14	·	·	·	0
Cc1cc(C)nc(NC(=NCCc2c[nH]c3ccccc23)NC(=O)C(C)(C)C)n1	-16	3	-18	-55*	9
CCN(c1ncnc2c1cnn2-c1cc(Cl)ccc1C)C1CCCCC1	-15	-1	1	1	·
CCC(=O)N1CCc2cc(CNS(=O)(=O)c3cc(Cl)ccc3OC)ccc21	-1	2	2	7	·
COc1ccc(C(=O)C2CCCN(Cc3ccc4nonc4c3)C2)cc1F (configuration not stated)	-11	1	-5	-9	-18
CN1CCc2cc3c(c4c2[C@H]1[C@H](O)c1ccccc1-4)OCO3	12	-3	2	10	12
Cc1ccc(C(=O)c2coc3ccc(OCC(=O)O)cc23)cc1	-5	1	-1	0	-61*
COc1ccc(C(=O)NCc2ccc(OCCN(C)C)cc2)cc1OC	-76	·	·	·	-72*
N#C/C(=N\Nc1ccc(Cl)cc1)C(=O)c1ccccc1	-2	17	-5	-15	0
N#Cc1nc(-c2cccs2)oc1N1CCN(Cc2ccccc2)CC1	-43	1	-3	-10	-75*
COc1cc(NC(=O)c2ccc(F)cc2)ccc1NC(=O)c1cc2ccccc2o1	-5	1	-9	-33*	9
COc1cc(/C=N/N2C(=O)CSC2=S)ccc1O	1	15	-1	2	-21
CCC(=O)OCCNc1cc(Sc2nc3ccccc3s2)c2nonc2c1[N+](=O)[O-]	-54	14	-8	-19	-88*
CCCCCCOC(=O)C[N+](C)(C)CCOC1CC2CCC1(C)C2(C)C (configuration not stated)	23	92*	0	6	0
CC(C)CNc1nc(S(=O)(=O)c2ccccc2)c(Cl)s1	-7	2	-7	-37*	-7
O=C(c1cc(-c2ccc3c(c2)OCO3)on1)N1CCN(c2ccccc2)CC1	53*	3	-8	-17	56
O=C(Nc1cccc(-c2nc3ccccc3o2)c1)c1cccc2c(Cl)cccc12	5	-1	-5	-11	·
SMILES	D3 ag	D1 agonist	D1 PAM	D1 antagonist	D3 antag
CCC1CCc2sc(C(=O)O)cc2C1 (configuration not stated)	0	2	-4	-5	24
Cc1csc2ncnc(NC3CCN(Cc4ccccc4)CC3)c12	-14	22	-10	-33*	-90*
CC1CN(C(=O)C(C)N2CCN(c3ccccc3Cl)CC2)CC(C)O1 (configuration not stated)	-6	1	-8	-37*	-1
Cc1nnc(SCc2cc(=O)[nH]c(Nc3nc(C)c4cc(C)c(C)cc4n3)n2)s1	1	0	-2	-73*	9
CCC(=O)Nc1cccc(NC(=S)NC(=O)c2ccc(Cl)cc2Cl)c1	3	0	-8	0	-7
COc1ccc(N2CCN(C(=O)CNC(=O)c3ccco3)CC2)cc1	8	1	-2	-80*	1
CCOC(=O)c1c(CSC(=N)N)n(-c2ccc(Br)cc2)c2cc(Br)c(OC(C)=O)cc12	17	40*	9	2	-3
O=C1/C(=C/c2ccc(O)c(O)c2)Oc2cc(O)ccc21	10	46*	-6	12	16
CC(=O)c1ccc(NC(=O)c2ccc3c(=O)n4c(nc3c2)CCCCC4)cc1	-9	10	-4	-45*	-10
Cc1nn(-c2ccccc2)c2nc(C(F)(F)F)[nH]c(=O)c12	2	0	-3	-5	29
CCOc1cccc(NC(=O)C2CC(=O)N(C)C(=Nc3ccccc3)S2)c1 (configuration not stated)	-1	4	-4	3	16
Cc1ccc2nc3c(c(N)c2c1)CCN3c1ccccc1	-6	1	-7	0	-77*
CCN(CC)CCCNC(=O)C1CCN(S(C)(=O)=O)CC1	1	-2	0	-11	·
Cc1cc(C)nc(NC(=NCCc2c[nH]c3ccc(Cl)cc23)NC(=O)c2ccccc2C)n1	4	-1	-2	1	·
Cc1cccc(N2CCN(C(=O)c3sc4nc5n(c(=O)c4c3C)CCC5)CC2C)c1 (configuration not stated)	-4	1	0	-1	·
CCCCNCC(O)(c1ccc(Cl)cc1)c1ccc(Cl)cc1	-27	11	3	6	-87*
CCOC(=O)[C@H]1[C@H]2COc3ccc(C)cc3[C@@H]2N2C(=O)c3ccc(C)cc3NC(=O)[C@@]12C	-10	6	8	1	0
COCCC(=O)N1CCC(Oc2ccc(C(=O)NCCCC3CCCC3)cc2)CC1	4	2	-5	-7	8
COC(=O)c1c(NC(=O)CCCOc2ccc(C(C)(C)C)cc2)sc2c1C(C(=O)OC)CC2 (configuration not stated)	14	10	-3	9	·
COc1ccc(NC(=O)C(Cc2ccccc2)NS(=O)(=O)c2ccc3c(c2)CCN3C(C)=O)cc1 (configuration not stated)	-4	0	5	25	·
O=c1/c(=C\c2ccc(O)cc2)sc2n1C(c1ccccc1)C(c1ccccc1)=NN=2 (configuration not stated)	-28	33*	-10	-51*	-59*
